# The whole screen tested about 310,000 compounds, of which about 14,000 (4.5%) showed an effect of 50% or more. Effects have a minus sign here. Shown is part of a subset that was picked to be rich in strong results.
# Target: human ether-à-go-go-related gene (hERG) potassium channel (human, UniProt Q12809)
# Assay: primary screen, population patch clamp on CHO cells stably expressing hERG; higher = less effect of the substance
# 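Further: peak tail current of the secondary pulse compared with the same well before compound.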
# Sequence of human ether-à-go-go-related gene (hERG) potassium channel (Q12809 whole entry, looked up): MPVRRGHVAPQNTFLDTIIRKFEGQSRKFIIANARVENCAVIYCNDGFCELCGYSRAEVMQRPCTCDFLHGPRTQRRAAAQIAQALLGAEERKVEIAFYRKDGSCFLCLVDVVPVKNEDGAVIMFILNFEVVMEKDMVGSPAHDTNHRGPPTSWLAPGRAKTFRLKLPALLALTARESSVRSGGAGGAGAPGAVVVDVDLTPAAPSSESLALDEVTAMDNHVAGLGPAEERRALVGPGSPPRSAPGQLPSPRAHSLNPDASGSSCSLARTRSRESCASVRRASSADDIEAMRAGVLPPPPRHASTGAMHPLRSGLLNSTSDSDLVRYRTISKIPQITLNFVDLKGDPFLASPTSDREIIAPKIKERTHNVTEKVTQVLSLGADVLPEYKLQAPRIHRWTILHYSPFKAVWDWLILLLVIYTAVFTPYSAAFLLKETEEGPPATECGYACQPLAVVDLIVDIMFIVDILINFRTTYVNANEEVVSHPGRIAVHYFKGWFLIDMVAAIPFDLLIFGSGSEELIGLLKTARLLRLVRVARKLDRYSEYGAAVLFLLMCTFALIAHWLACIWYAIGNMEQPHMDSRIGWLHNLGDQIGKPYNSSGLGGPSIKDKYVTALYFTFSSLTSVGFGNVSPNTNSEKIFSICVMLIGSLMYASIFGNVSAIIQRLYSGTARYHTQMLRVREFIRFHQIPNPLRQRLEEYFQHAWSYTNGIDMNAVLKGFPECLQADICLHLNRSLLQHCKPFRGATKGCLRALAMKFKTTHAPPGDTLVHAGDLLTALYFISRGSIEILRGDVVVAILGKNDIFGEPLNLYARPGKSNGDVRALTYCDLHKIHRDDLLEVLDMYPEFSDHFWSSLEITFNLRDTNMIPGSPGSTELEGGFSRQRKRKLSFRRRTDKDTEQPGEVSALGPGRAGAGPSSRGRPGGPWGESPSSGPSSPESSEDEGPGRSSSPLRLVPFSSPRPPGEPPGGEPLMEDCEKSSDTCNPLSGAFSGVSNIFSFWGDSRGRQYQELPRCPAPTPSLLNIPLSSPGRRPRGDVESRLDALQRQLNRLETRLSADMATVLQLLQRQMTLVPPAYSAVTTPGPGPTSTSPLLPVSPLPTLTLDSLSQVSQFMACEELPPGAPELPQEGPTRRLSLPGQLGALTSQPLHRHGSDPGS
row,Structure (SMILES),"hERG current change (%, negative = inhibition) at 10uM [%]"
1,CCCn1c(SCC(=O)NCc2ccco2)nnc1-c1ccncc1,19.9
2,CC1CCN(C(=O)c2nc[nH]c2C(=O)OCCNC(=O)OC(C)(C)C)CC1,4.23
3,Cc1nc(N2CCC(C)CC2)c2oc3ccccc3c2n1,6.63
4,COc1cc(/C=N/Nc2ccc([N+](=O)[O-])cc2S(=O)(=O)N2CCOCC2)cc(OC)c1OC,-3.33
5,Cc1ccc(S(=O)(=O)N2CCOCC2)cc1NC(=O)CSc1ncccn1,-4.68
6,CC(C)CCNC(=O)C12CN(Cc3ccccc3)CC1C(c1ccc([N+](=O)[O-])cc1)=NO2 (stereo not shown),-53.1
7,CC(C)n1cc(CN2CCC(C(=O)Nc3cccc(-c4cscn4)c3)CC2)cn1,-32.8
8,Cc1nc2ccc(S(=O)(=O)NCC(=O)NCCc3ccc(Cl)cc3)cc2s1,28.3
9,CCN1CCN(C(=O)/C=C/c2ccc(C)cc2)CC1,-23.1
10,CCCn1c(NC(=O)C2CCN(S(=O)(=O)c3cccs3)CC2)nc2ccccc21,-68.8
11,CCN(CC)C(=O)C1CCCN(Cc2ccccc2)C1 (stereo not shown),9.57
12,CCC(=O)N1CCN(CCN=CC2=C(O)CC(c3cccs3)CC2=O)CC1 (stereo not shown),-9.43
13,COc1ccccc1CNC(=O)c1ccc(N(C)S(=O)(=O)c2ccc(C)cc2)cc1,17.5
14,CCOC(=O)CNc1nc(Cl)nc(Nc2ccc(OC)cc2OC)n1,19.2
15,Cc1cc2nc3n(c2cc1C)CC1CC(C(=O)NCc2ccco2)N(C)C31 (stereo not shown),-29
16,O=C(N/N=C/c1cccnc1)c1ccccc1OCc1ccc(Cl)cc1,-38.4
17,COc1cc(OC)cc(C(=O)NC2CCSC2=O)c1 (stereo not shown),-5.55
18,COc1ccc(C2CC(c3ccccc3)Nc3nc(NC(=O)c4ccco4)nn32)cc1 (stereo not shown),-64.4
19,OCCC1CN(Cc2cccn2-c2cccnc2)CCN1Cc1ccccc1 (stereo not shown),-42.4
20,S=c1[nH]nc(Cc2cccs2)n1-c1cccc2ccccc12,-10.4

row,Structure (SMILES),"hERG current change (%, negative = inhibition) at 10uM [%]"
1,CCCc1cc(=O)[nH]c(Nc2ccc(Cl)cc2)n1,6.28
2,c1ccc(-n2nnnc2SCc2ccccn2)cc1,7.26
3,CC1CCCN(C/C=C/c2ccccc2[N+](=O)[O-])C1 (stereo not shown),-23.1
4,O=C(CCN1C(=O)/C(=C/c2cccc(Br)c2)SC1=S)NNC(=O)c1cccnc1,6.24
5,Cc1nc2ccc(NC(=O)c3cccs3)cc2s1,19.8
6,O=C(CSc1nnc(C2CCCCC2)o1)Nc1ccccc1Cl,-11.5
7,CN1CCN(c2oc(-c3ccc([N+](=O)[O-])cc3)nc2C#N)CC1,-66.1
8,CCOC(=O)c1sc(/S(C)=N\S(=O)(=O)c2cccc(Cl)c2)c2c1CCC=C2 (stereo not shown),-51.9
9,CCn1c(COc2ccccc2)nnc1SCC(=O)Nc1ccc2c(c1)OCCO2,-6.9
10,Cn1c(C(=O)NCCCN2CCCCC2)cc2sccc21,-49
11,CCOC(=O)C1(CCOC)CCN(Cc2cnc(-c3cccc(C)c3)nc2)CC1,-5.81
12,COCCn1c(C)cc(C(=O)CSc2ccc(NC(C)=O)cc2)c1C,12.4
13,CCOc1cnc(-c2c(-c3ccccc3Cl)noc2C)o1,-3.56
14,CC(NC(=O)NC1CCCCC1)C(c1cccs1)N1CCN(Cc2ccccc2)CC1 (stereo not shown),-56.7
15,O=c1c2ccccc2oc2ccc(NCCCN3CCOCC3)cc12,-41.9
16,O=C(N/N=C\c1cc(Br)c(Br)o1)c1cncc(Br)c1,7.62
17,CN(C)Cc1c(C(=O)N/N=C/C=C/c2ccccc2)nnn1-c1nonc1N,-24.9
18,Cc1c(CNCCC2=CCCCC2)c(C(=O)O)c(C)n1Cc1ccccc1,-13.3
19,CCOC(=O)N1CCN(Cc2nc3cc(NC(=O)CC(C)C)ccc3n2CC)CC1,-8.18
20,CCC(CC)C(=O)N1CC(=O)Nc2ccc(C)cc2C1c1ccccc1 (stereo not shown),-38.1
